According to PubChem BioAssay AID488969 (Vanderbilt High Throughput Screening Facility, 2010):
The full ranking holds about 110,000 compounds; the median of “z-score” is about -0.1, and the highest 2% start at about 2. The full list was thinned out, with the highest values kept by preference. The source made the active and inactive calls.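 Rule for the calls: active = z-score in the third read window above 3 or below -3; inactive = the rest.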

These compounds were tested against Metabotropic glutamate receptor 8 (Rattus norvegicus) (UniProt P70579) (assay: mGluR8 Gi/Go-coupled signaling modulation – cell-based, rat, thallium flux, HTS, primary screen (AID 488969)). Details: HEK293 rat mGluR8, GIRK (G protein-gated inwardly rectifying potassium channel) thallium flux, FluoZin2; at 10 µM; stronger effect = higher value; submaximal glutamate (EC20) added with thallium.
Chain of Metabotropic glutamate receptor 8 (Rattus norvegicus) (P70579 whole entry, looked up): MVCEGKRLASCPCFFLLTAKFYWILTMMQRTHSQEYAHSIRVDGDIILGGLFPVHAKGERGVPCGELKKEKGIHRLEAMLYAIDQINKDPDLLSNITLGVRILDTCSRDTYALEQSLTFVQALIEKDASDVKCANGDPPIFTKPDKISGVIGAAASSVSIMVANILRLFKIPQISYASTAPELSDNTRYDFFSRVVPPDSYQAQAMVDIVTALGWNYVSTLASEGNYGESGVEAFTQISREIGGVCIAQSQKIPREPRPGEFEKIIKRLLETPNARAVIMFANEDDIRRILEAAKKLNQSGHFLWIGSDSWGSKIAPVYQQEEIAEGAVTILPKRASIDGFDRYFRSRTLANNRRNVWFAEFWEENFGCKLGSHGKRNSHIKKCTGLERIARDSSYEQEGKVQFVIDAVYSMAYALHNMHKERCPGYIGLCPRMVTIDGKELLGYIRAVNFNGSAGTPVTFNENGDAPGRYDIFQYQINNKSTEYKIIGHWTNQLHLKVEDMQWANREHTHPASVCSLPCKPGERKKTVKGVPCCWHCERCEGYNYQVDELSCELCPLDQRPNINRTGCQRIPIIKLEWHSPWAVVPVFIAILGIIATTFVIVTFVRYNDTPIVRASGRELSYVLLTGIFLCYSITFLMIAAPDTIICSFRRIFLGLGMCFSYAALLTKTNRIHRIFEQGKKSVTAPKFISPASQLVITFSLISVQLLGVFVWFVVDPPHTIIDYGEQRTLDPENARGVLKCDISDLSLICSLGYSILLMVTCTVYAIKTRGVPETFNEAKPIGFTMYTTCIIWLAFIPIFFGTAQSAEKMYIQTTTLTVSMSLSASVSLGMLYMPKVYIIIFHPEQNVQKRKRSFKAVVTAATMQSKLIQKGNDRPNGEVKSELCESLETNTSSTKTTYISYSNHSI
`CC(C)OC(=O)CSc1nc2ncccc2[nH]1` gave a z-score of -0.0946.
`CCCOc1ccc(N2C(=O)CC(SC(=NC)Nc3ccc(F)cc3)C2=O)cc1` (centres undefined) gave a z-score of -0.0553.
In the case of `O=C(O)C1C2C=CC(C2)C1C(=O)NC1CCN(Cc2ccccc2)CC1` (centres undefined), the z-score is reported as 0.581.
`CCn1c(=O)n(CC)c2cc(S(N)(=O)=O)c(C)cc21` gave a z-score of 0.381.
With `CCCN(CCC)C(=O)c1ccccc1C(=O)N(CCC)CCC` the z-score was -0.328.
`Cc1cc(OC(C)C)c2c(-c3ccccc3)cc(=O)oc2c1` showed a z-score of -0.594.
With `O=C(CNC(=S)NC(=O)c1ccc(F)cc1)c1ccccc1` the z-score was -0.0791.
`CC(C)OC(=O)c1ccc(N2C(=O)C3CC=CCC3C2=O)cc1` (centres undefined) showed a z-score of 0.0622.
`Cc1cc(NC(c2cccnc2)c2ccc3cccnc3c2O)no1` (centres undefined) gave a z-score of -0.344.
`CCc1nc(SCc2nnc(-c3ccc(C)cc3)o2)c2c(C)c(C)sc2n1` gave a z-score of 2.26.
With `CCOC(=O)Cc1csc(NC(=O)c2ccc(NC(C)=O)cc2)n1` the z-score was 0.627.
`CNC(=O)NC(=O)CSc1nc2ccccc2n1CCOC` gave a z-score of -0.465.
Work on `Cc1nc(=O)c(-c2ccccc2)c(C)n1-c1ccc(O)cc1` yielded a z-score of -1.56.
Compound `COC(=O)c1ccc(NC(=O)CCn2c(=O)oc3ccccc32)cc1` has a z-score of 2.57.
With `COc1cc(/C=C(\C#N)c2nc(-c3cc4ccccc4oc3=O)cs2)ccc1O` the z-score was -2.33.
`CCc1cc(=O)oc2cc3oc(C)c(C)c3cc12` was tested, and the z-score was -0.296.
`CS(=O)(=O)N(CCc1ccccc1)CC(=O)NCc1cccnc1` was tested, and the z-score was 0.68.
With `O=C(Nc1cccc(C(F)(F)F)c1)c1cc(-c2cccs2)on1` the z-score was -0.52.
Compound `COc1cc2[nH]c(=O)n(CCC(=O)N3CCC(N4CCCCC4)CC3)c(=O)c2cc1OC` has a z-score of 0.8.
Work on `CC(C)(C)NC(=O)COC(=O)/C=C/c1ccc(F)cc1` yielded a z-score of -0.0768.
In the case of `O=[N+]([O-])c1ccc(Cl)c(/C=N/NC(=S)Nc2ccccc2)c1`, the z-score is reported as 1.33.
`CCCn1nnnc1NCc1ccc(N2CCCC2)cc1` showed a z-score of -0.208.
In the case of `Cc1ccccc1C(=O)NC(=S)Nc1sc2c(c1C#N)CCCC2`, the z-score is reported as 5.02 (active).
Work on `COc1ccccc1C(c1nnnn1CCc1ccccc1)N1CCCCCC1` (centres undefined) yielded a z-score of 2.68.
`COCCn1c(C)cc(C(=O)COC(=O)c2ccc(NC(=O)CC#N)cc2)c1C` gave a z-score of -0.449.
In the case of `CCOc1ccccc1C(=O)N(Cc1ccccc1)Cc1cc2cc3c(cc2[nH]c1=O)OCCO3`, the z-score is reported as 0.283.
Compound `NC(=S)N/N=C/c1ccc(C(F)(F)F)cc1` has a z-score of 0.721.
Work on `CCC(CC)COC(=O)C(C#N)c1nc2ccccc2nc1N1CCN(CC)CC1` (centres undefined) yielded a z-score of 2.72.
Compound `Cc1ccc(C2CC2c2n[nH]c(=S)n2-c2cccc(Cl)c2)cc1` (centres undefined) has a z-score of 0.358.
